# Laboratory results published in PubChem BioAssay (NCATS).
# Inconclusive results are not listed. Where a call stands in place of a potency, no number is given. Calls of active or inactive are those of the source. The call rests on the fitted dose curve; in most records, active means well fitted curve in the direction sought with a large enough effect; inconclusive means small, poorly fitted or top-dose-only effect, or another doubt; inactive means no such curve, though single readings can be large; an effect the other way counts as inactive or inconclusive.
# Biological target: Aldehyde dehydrogenase, mitochondrial (Homo sapiens) (UniProt P05091)
# Assay: qHTS for Inhibitors of the Aldehyde Dehydrogenase Family (ALDH2) Primary screen (AID 2061308); further: nearly all actives have a fitted effect of over 55% in size
# Conditions: ALDH2 enzyme inhibition qHTS, 1536-well; series mostly up to 56 µM
row,SMILES,Potency
1,N=c1c2c(ccn1Cc1ccccc1)Oc1ccc3ccccc3c1C2c1ccccc1 (stereo not drawn),inactive
2,Cc1c(P(=S)(c2ccccc2)c2ccccc2)c2ccccc2n1C(=O)Cc1ccccc1,inactive
3,COc1ccc(CCC(=O)NCCc2nc3ccccc3n2CCOc2ccc(C)cc2)cc1,inactive
4,O=C(OCC#CCSc1nnc(-c2cccc3ccccc23)o1)c1cc2ccccc2o1,inactive
5,COc1ccc(S(=O)(=O)N2CCN(C(=O)C3COc4ccccc4O3)CC2)cc1 (stereo not drawn),inactive
6,Cc1cnc(-c2ccccc2C(C)C)nc1NCC1CCN(c2cnccn2)CC1,inactive
7,CCOC(=O)c1csc(NC(=O)c2ccncc2NS(=O)(=O)c2ccc(C)cc2)n1,inactive
8,O=[S+]([O-])(Nc1ccc(-c2ccccc2)cc1)c1ccc(NCc2ccc(Cl)cc2O)cc1,inactive
9,COc1cc(O)c(C(CC(=O)N2CCC(c3ccccc3)CC2)c2ccc3c(c2)OCO3)c(OC)c1 (stereo not drawn),inactive
10,Cc1cc(Nc2c(Nc3nnc(-c4ccncc4)s3)c(=O)c2=O)ccc1Cl,inactive
11,O=C(COC(=O)CNC(=O)c1ccccc1Cl)Nc1ccccc1Cl,inactive
12,CCOC(=O)c1ccc(-n2cnc3cc(C(=O)N4CCCCC4)ccc32)cc1,inactive
13,O=S(=O)(c1ccc2c(c1)OCCO2)N1CCN(S(=O)(=O)c2cc(F)ccc2F)CC1,inactive
14,Cc1ccc(-c2nc3c(c(SCC(=O)Nc4cccc(C(=O)O)c4)n2)Cc2cccc(C)c2O3)cc1,inactive
15,Fc1ccccc1-c1ccc(Nc2nc(-c3ccncc3)nc3ccccc23)cc1F,inactive
16,COc1ccc2nc(-c3cccc(OCc4ccccc4)c3)sc2c1,inactive
17,COc1ccc(-c2cnc(-c3cccc4c3-c3ccccc3C4=O)o2)cc1,inactive
18,O=S(=O)(c1ccc(O)c2ncccc12)N1CCCCC1,inactive
19,Cc1cc(C)nc(NC(=S)N2CCN(c3ncccc3Cl)CC2)c1,inactive
20,Fc1ccc(-c2ccc(Nc3nc(-c4ccncc4)nc4ccccc34)cc2F)c(Cl)c1,inactive
21,Cc1cc2c(s1)c1cnn(Cc3ccc(C(F)(F)F)cc3F)c(=O)c1n2C,inactive
22,O=C1c2ccccc2C(=O)N1Cc1ccncc1,inactive
23,Cc1ccccc1S(=O)(=O)Nc1cnccc1C(=O)Nc1nc(-c2ccccc2)cs1,inactive

# Biological target: Retinaldehyde dehydrogenase 3 (Homo sapiens) (UniProt P47895)
# Assay: qHTS for Inhibitors of the Aldehyde Dehydrogenase Family (ALDH1A3) Primary screen (AID 2061315)
# Conditions: ALDH inhibition qHTS; series mostly up to 56 µM
row,SMILES,Potency
1,O=S(=O)(Nc1nc(CN2CCOCC2)nc2sc3c(c12)CCC3)c1ccc2c(c1)OCCO2,inactive
2,COc1ccc(-n2ncc3c2CCCC3NC(=O)c2ccc3ncccc3c2)cc1 (stereo not drawn),inactive
3,Cc1onc(-c2ccccc2Cl)c1C(=O)N[C@@H]1C(=O)N2[C@@H]1SC(C)(C)[C@@H]2C(=O)O,inactive
4,Cc1csc(CNc2ncnc3ccc(-c4cccc(Cl)c4)cc23)c1,inactive
5,Cc1cc2c(s1)c1cnn(Cc3cc(OC(F)(F)F)ccc3F)c(=O)c1n2C,inactive
6,Cc1cccc(-c2ccc3ncnc(N(C)Cc4ccco4)c3c2)c1,inactive
7,O=C(NCCc1nc2ccccc2n1CCOc1ccc(F)cc1)C1CCCCC1,inactive
8,Cc1ccccc1C(=O)NCC(=O)OC(C(=O)Nc1cc(C(F)(F)F)ccc1Cl)c1ccccc1 (stereo not drawn),inactive
9,Cc1ccc(NS(=O)(=O)c2ccc3c(c2)CCC(C)(C)O3)cc1C,inactive
10,Nc1ccc2c(=O)n3nc(Nc4ccc5c(c4)CCC5)sc3nc2c1,inactive
11,Cn1nnnc1Sc1ncnc2scc(-c3ccc(Br)cc3)c12,inactive
12,COc1ccc(C2c3c(ncn(Cc4ccccc4)c3=N)Oc3ccc4ccccc4c32)cc1OC (stereo not drawn),inactive
13,Cn1nnnc1Sc1ncnc2scc(-c3cccc(C#N)c3)c12,inactive
14,N#Cc1cccc(-c2ccc(NC(=O)c3cccs3)cn2)c1,inactive
15,O=C(Cc1ccc(Cl)c(Cl)c1)Nc1ccc([S+](=O)([O-])Nc2nnc(-c3ccccn3)s2)cc1,inactive
16,O=c1c2ccccc2nc2sc(Nc3cccc(Cl)c3)nn12,inactive
17,CCN(CC)CCCC(C)n1c(-c2ccccc2)nc2c(NCc3ccccc3)nc(C)nc21 (stereo not drawn),inactive
18,N=c1c2c(ccn1Cc1ccccc1)Oc1ccc3ccccc3c1C2c1ccccc1 (stereo not drawn),inactive
19,Cc1c(P(=S)(c2ccccc2)c2ccccc2)c2ccccc2n1C(=O)Cc1ccccc1,inactive
20,COc1ccc(CCC(=O)NCCc2nc3ccccc3n2CCOc2ccc(C)cc2)cc1,inactive

row,SMILES,Potency
1,O=C(OCC#CCSc1nnc(-c2cccc3ccccc23)o1)c1cc2ccccc2o1,inactive
2,COc1ccc(S(=O)(=O)N2CCN(C(=O)C3COc4ccccc4O3)CC2)cc1 (stereo not drawn),inactive
3,Cc1cnc(-c2ccccc2C(C)C)nc1NCC1CCN(c2cnccn2)CC1,inactive
4,CCOC(=O)c1csc(NC(=O)c2ccncc2NS(=O)(=O)c2ccc(C)cc2)n1,inactive
5,O=[S+]([O-])(Nc1ccc(-c2ccccc2)cc1)c1ccc(NCc2ccc(Cl)cc2O)cc1,inactive
6,COc1cc(O)c(C(CC(=O)N2CCC(c3ccccc3)CC2)c2ccc3c(c2)OCO3)c(OC)c1 (stereo not drawn),inactive
7,Cc1cc(Nc2c(Nc3nnc(-c4ccncc4)s3)c(=O)c2=O)ccc1Cl,inactive
8,O=C(COC(=O)CNC(=O)c1ccccc1Cl)Nc1ccccc1Cl,inactive
9,CCOC(=O)c1ccc(-n2cnc3cc(C(=O)N4CCCCC4)ccc32)cc1,inactive
10,O=S(=O)(c1ccc2c(c1)OCCO2)N1CCN(S(=O)(=O)c2cc(F)ccc2F)CC1,inactive
11,Cc1ccc(-c2nc3c(c(SCC(=O)Nc4cccc(C(=O)O)c4)n2)Cc2cccc(C)c2O3)cc1,inactive
12,Fc1ccccc1-c1ccc(Nc2nc(-c3ccncc3)nc3ccccc23)cc1F,inactive
13,COc1ccc2nc(-c3cccc(OCc4ccccc4)c3)sc2c1,inactive
14,COc1ccc(-c2cnc(-c3cccc4c3-c3ccccc3C4=O)o2)cc1,inactive
15,O=S(=O)(c1ccc(O)c2ncccc12)N1CCCCC1,inactive
16,Cc1cc(C)nc(NC(=S)N2CCN(c3ncccc3Cl)CC2)c1,inactive
17,Fc1ccc(-c2ccc(Nc3nc(-c4ccncc4)nc4ccccc34)cc2F)c(Cl)c1,inactive
18,Cc1cc2c(s1)c1cnn(Cc3ccc(C(F)(F)F)cc3F)c(=O)c1n2C,inactive
19,O=C1c2ccccc2C(=O)N1Cc1ccncc1,inactive
20,Cc1ccccc1S(=O)(=O)Nc1cnccc1C(=O)Nc1nc(-c2ccccc2)cs1,inactive
